# Inconclusive results are not listed. A call without a number means that no potency is given here. Activity calls are given as the source filed them. Calls follow the shape of the dose curve; as a rule, active = well fitted curve in either direction with a large enough effect (not every such curve was filed as active); inconclusive = small, poorly fitted or top-dose-only effect, or another doubt; inactive = flat fitted curve, though single readings scatter.
# Molecular target: Mitogen-activated protein kinase 10 (Mus musculus) (UniProt Q61831)
# Assay: JNK3 AlphaScreen Assay (AID 530);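 also: kinase came from lysate of stimulated human HepG2 cells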
# Details: JNK3 lysate, c-Jun phosphorylation; series mostly up to 11.4 µM
# Source text: NIH Chemical Genomics Center [NCGC]
# NIH Molecular Libraries Screening Centers Network [MLSCN]
# The c-jun N-terminal kinase (JNK) family are serine/threonine protein kinases that phosphorylate c-jun, a component of the transcription factor […] (AP-1). JNK kinases are members of the mitogen-activated protein kinase family including the extracellular regulated kinases and p38 kinases. Three JNK genes (JNK 1, 2, and 3) have been identified in humans so far. JNK1 and JNK2 have a broad distribution and JNK3 is primarily found in neuronal tissues and cardiac myocytes.
# JNK3 has been under consideration as a target for the treatment of neurodegenerative disorders. […] JNK pathway is also involved in pathological process in a mouse model of Parkinson's disease (Xia et al., 2001).
# Given these potential tissue distributions and links to neuroprotection, JNK3 inhibitors should provide useful investigational tools to study the role of this kinase in several diseases including, arthritis, stroke, myocardial infarction, ischemic injury and Parkinson's disease.
# A homogeneous AlphaScreen is developed to measure the activity of JNK3. AlphaScreen is a two bead-based proximity-dependent chemical energy transfer luminescent assay platform. The phosphorylation of a biotinylated c-jun substrate by JNK3 can be detected with an antibody raised against phosphorylated c-jun. This process brings streptavidin donor beads and Protein-A acceptor beads to within a proximity range of <200 nm, and subsequently lead a chemical luminescent reaction upon exciting donor beads with 680 nm laser excitation light. Inhibition of JNK3 activity by small molecules and subsequent decrease in the antibody binding to biotinylated c-jun could attenuate or abolish this chemical luminescent reaction.
# Yang DD, Kuan CY, Whitmarsh AJ, Rincon M, Zheng TS, Davis RJ, Rakic P and Flavell RA (1997) Absence of excitotoxicity-induced apoptosis in the hippocampus of mice lacking the Jnk3 gene. Nature 389:865-870. [PMID: 9349820]
# Herdegen T, Claret FX, Kallunki T, Martin-Villalba A, Winter C, Hunter T, and Karin M (1998) Lasting N-terminal phosphorylation of c-Jun and activation of c-Jun N-terminal kinases after neuronal injury. J.Neurosci. 18:5124-5135. [PMID: 9651196]
# Xia XG, Harding T, Weller M, Bieneman A, Uney JB and Schulz JB (2001) Gene transfer of the JNK interacting protein-1 protects dopaminergic neurons in the MPTP model of Parkinson's disease. Proc.Natl.Acad.Sci.U.S.A. 98:10433-10438.
# NCGC Assay Protocol Summary:
# GST-cJun (1-79) (Stratagene, La Jolla CA, #205145) was biotnylated by PerkinElmer (PerkinElmer-BioSignalInc. Montreal, Canada) and was detectable by the streptavidin Donor beads. Anti-(phospho)cJun (Ser73) antibody was from UpState (Charlottesvilles, VA, #06-659). JNK3-containing lysates were generated from HepG2 cells and pre-activated by interleukin1-beta and tumor necrosis factor alpha. All reagents were stored at -20 C before using. Phosphorylated biotinylated-GST-cJun was recognized by Anti-(phospho)cJun (Ser73) antibody and this process brings acceptor and donor beads together. Therefore JNK3 phosphorylation of cJun can be measured by Alpha reading by EnVision (PerkinElmer, Boston, MA).
# The composition of kinase buffer was (in mM) 20 tris- HCl (pH 7.6) 10 MgCl2, 1 DTT, and 0.1 Na3VO4 and 0.01% Tween-20. Beads were diluted in detection buffer containing (in mM) 20 tris-HCl (pH 7.7), 20 NaCl and 80 EDTA and 0.3% BSA. The assay was performed at room temperature. All compounds were screened as titrations from 0.6 nM to 46 uM final concentration. The assay was performed in 1536-well format (white solid bottom and untreated) as follows:
# Sequence,Parameter,Value,Description
# 1,Reagent,3 uL,Biotin-GST-cJun, Anti-(phospho)cJun and pre-activated JNK3-containing lysates
# 2,Compound,23 nL,Final concentration was 0.6nM to 46uM
# 3,Time,15 minutes,Room Temperature
# 4,Reagent,1 uL,ATP final concentration 10uM
# 6,Reagent,0.5 uL,2ng/well bead mixture
# […]
row,SMILES,Potency
1,C[N+](C)(C)CC(=O)N/N=C\c1c(O)ccc2ccccc12,inactive
2,OCCSCc1cc(Cl)cc(Cl)c1O,inactive
3,CC1=NCC[N@@+]1(CCc1ccccc1)Cc1ccccc1,inactive
4,Nc1ccc(CCNc2ncnc3c2ncn3[C@@H]2O[C@@H](CO)[C@H](O)[C@@H]2O)cc1,inactive
5,C=C1CCO[C@@]2([C@H](O)[C@@](C)(O)CO)NC(=O)[C@]1(O)NC2=O,inactive
6,CN1CCN(c2ncc3nc(-c4ccccc4)c(=O)n(Cc4ccc(F)cc4)c3n2)CC1,inactive
7,O=C(O)Cc1cccnc1,inactive
8,O=C(CC1(O)CCCCC1)OC1CCCC1,inactive
9,COc1ccc(C[N+](C)(C)N)cc1OC,inactive
10,Cc1cc(Cc2cc(C)c(N)cc2N)c(N)cc1N,inactive
11,O=C(O)/C=C\C(=O)Nc1ccc2c(c1)-c1ccccc1C2,inactive
12,N[C@@H](CSc1nc2ccccn2c1[N+](=O)[O-])C(=O)O,inactive
13,C/C(=N/Nc1ccc2ccccc2n1)c1ccccc1O,inactive
14,CC(C)CNC(=O)O,inactive
15,CCC(=O)Nc1ncnc2ncn(C(=O)CC)c12,inactive
16,CN(C)C(=O)C1CCN(Cc2c[nH]c3ccccc23)CC1,inactive
17,S=C(CSc1ccccc1)Nc1cccc2ccccc12,inactive
18,Cc1ccc(S(=O)(=O)Nc2cc(=O)[nH]c3c2CCC3)cc1,inactive
19,Nc1ncnc2nc[nH]c12.Nc1ncnc2nc[nH]c12.[Cl][Pt]([Cl])([Cl])[Cl],inactive
20,CC[C@@]1([N+](=O)[O-])C[C@H]2C=C[C@@H]1C2,inactive

row,SMILES,Potency
1,N#Cc1c(NC(=O)CCC(=O)O)ccc2ccccc12,inactive
2,c1ccc(SC(Sc2ccccc2)c2ccc3c(c2)OCO3)cc1,inactive
3,CN(CC(=O)O)CC(=O)O,inactive
4,O=C(O)CCNCC(=O)O,inactive
5,Cc1c(Cl)c(S(N)(=O)=O)cc2c1=NC=NS=2(=O)O,inactive
6,N[C@@H](CCCCO)C(=O)O,inactive
7,O[C@H](CNc1ccccn1)c1ccccc1,inactive
8,O=C(O)CC1(C(=O)O)CCCCC1,inactive
9,NCOC(=O)Cc1ccc(Br)cc1,inactive
10,O=C1c2ccccc2-c2ccc(NC(=O)[C@H]3CCCC[C@@H]3C(=O)O)cc21,inactive
11,O=C(O)c1ccccc1N[C@H](c1ccccc1)c1ccc2cccnc2c1O,inactive
12,Nc1nc2c(ncn2[C@H]2CC[C@@H](CO)O2)c(=O)n1C(=O)c1ccccc1,inactive
13,N=C(N)SCCc1ccncc1,inactive
14,COc1ccc(Cc2ccccc2C(=O)O)c2ccccc12,inactive
15,O=C1Nc2ccccc2C1=Nc1ccc(S(=O)(=O)Nc2nccs2)cc1,inactive
16,Cc1ccc(S(=O)(=O)OCC(=O)O)cc1,inactive
17,CCOc1ccc2nc(N)sc2c1,inactive
18,Cc1cc(C)c(O)c(Cc2cccc(Cc3cc(C)cc(C)c3O)c2O)c1,inactive
19,CSCC[C@@H](C(=O)O)N(C)C,inactive
20,O=C(O)c1cc(N=Nc2ccc([N+](=O)[O-])cc2)ccc1O,inactive

# Reference: PubChem BioAssay (NCATS)
